From PubChem BioAssay
Only a selection was taken, and hits are over-represented in it overall.
GBA mod: Glucocerebrosidase; Potency, µM; Lysosomal acid glucosylceramidase (Homo sapiens), P04062; purified enzyme, resorufin glucoside fluorescence (screen aimed at inhibitors), 20 min; AID 360, 2006; 48,000 tested, 1.1% active; in the data active = potency below about 15 µM;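 note: the screen sought inhibitors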
Target sequence (P04062 whole entry, looked up): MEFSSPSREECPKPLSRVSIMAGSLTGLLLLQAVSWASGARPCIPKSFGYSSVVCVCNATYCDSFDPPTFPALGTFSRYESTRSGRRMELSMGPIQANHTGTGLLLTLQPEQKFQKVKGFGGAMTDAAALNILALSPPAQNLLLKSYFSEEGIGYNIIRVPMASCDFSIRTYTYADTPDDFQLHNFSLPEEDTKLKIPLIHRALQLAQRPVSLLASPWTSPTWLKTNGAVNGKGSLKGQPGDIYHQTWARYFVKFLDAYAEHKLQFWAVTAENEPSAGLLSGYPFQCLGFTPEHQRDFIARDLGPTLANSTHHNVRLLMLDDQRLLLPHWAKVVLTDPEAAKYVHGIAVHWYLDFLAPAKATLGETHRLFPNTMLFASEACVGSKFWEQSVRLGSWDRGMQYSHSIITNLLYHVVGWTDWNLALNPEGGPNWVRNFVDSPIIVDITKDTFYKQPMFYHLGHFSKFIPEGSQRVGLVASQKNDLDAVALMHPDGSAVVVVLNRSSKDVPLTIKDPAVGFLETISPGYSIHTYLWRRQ
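Compounds titrated against 0.2 nM normal enzyme, 30 uM resorufin beta-D-glucopyranoside substrate, citrate/phosphate buffer with taurocholate and tween-20, pH 5.9. Reaction ran 20 min at room temperature; fluorescence (Ex 548/Em 600) gave AC50.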
Hits are given with their value; i = inactive.

SMILES | GBA mod
COc1ccc(Br)cc1C(=O)Nc1ccc(O)cc1 | i
Cc1ccc2cc(C(c3nnnn3CC3CCCO3)N3CCc4ccccc4C3)c(=O)[nH]c2c1 (centres undefined) | i
COc1ccccc1N1CCN(C(=O)Cn2nc(C(F)(F)F)c3c2CCC3)CC1 | i
CCc1c(C(=O)Nc2nnc(C3CC3)s2)csc1C | 1.48
COc1ccc(Br)cc1C(=O)Nc1ccc(N2CCN(S(C)(=O)=O)CC2)cc1 | 12
CC1=C(C#N)C(c2cn(-c3ccccc3)nc2-c2cccs2)C(C#N)=C(C)N1 | i
Cc1cc(NC(=O)c2ccccc2Oc2ccccc2)no1 | i
CCOC(=O)CC1=CC(C)(CC(=O)OCC)C(C#N)(C#N)C(N)=C1C#N (centres undefined) | 4.84
O=S(=O)(CC(CN1CCCC1)N1CCCC1)c1ccc2ccccc2c1 (centres undefined) | i
Nc1nc(CN2CCN(c3ccccn3)CC2)nc(Nc2ccc(Cl)cc2)n1 | i
CC(C)c1ccc(NC(=O)C2CC(=O)N=C(N)S2)cc1 (centres undefined) | 3.8
CC(NC(=O)NC12CC3CC(CC(C3)C1)C2)C1CCCO1 (centres undefined) | i
COc1ccccc1N(C(=O)CNS(=O)(=O)c1ccccc1)C(C(=O)NCc1ccco1)C(C)C (centres undefined) | i
COc1ccc(-c2cn3cc(Cl)ccc3n2)cc1OC | 2.8
Cn1c(=O)n(Cc2ccc(F)cc2)c(=O)c2c1nc1n2CCCN1Cc1ccccc1 | i
CCOc1ccc(N2CC(C(=O)Nc3ccccc3F)CC2=O)cc1 (centres undefined) | i
O=C(Nc1nnc(C2CCCCC2)s1)c1cccs1 | i
O=S(=O)(c1ccc(S(=O)(=O)N2CCN(Cc3ccccc3)CC2)cc1)N1CCOCC1 | i
O=C(CCC1CCCCC1)N1CCN(Cc2ccc3c(c2)OCO3)CC1 | i
CC1=C2C(CCS2(=O)=O)CC2(C1)C(=O)OC(C)(C)OC2=O (centres undefined) | i
CC(=O)NC1C(=O)Nc2c1cccc2C(F)(F)F (centres undefined) | i
CNc1ccc(C(O)(C(F)(F)F)C(F)(F)F)cc1C(O)(C(F)(F)F)C(F)(F)F | 13
O=C(CSc1nnc(C2CCCCC2)n1Cc1ccccc1)NCc1ccco1 | i
COc1ccc(CCN2C(=O)CC(Sc3ncccc3C(=O)O)C2=O)cc1OC (centres undefined) | i
O=C(c1cccnc1)N1CCN(Cc2ccc3c(c2)OCO3)CC1 | i
SMILES | GBA mod
CCOC(=O)CSc1cccc2cccnc12 | i
CCOc1ccc(CCNS(=O)(=O)c2cccc3nsnc23)cc1OCC | i
C=CCn1c(SCc2c(C)noc2C)nnc1C1COc2ccccc2O1 (centres undefined) | i
CCC(c1nnnn1C(C)(C)C)N1CCN(c2cc(Cl)ccc2C)CC1 (centres undefined) | i
COCCN(C(=O)C1CC1)c1nnc(-c2cccc(C)c2)s1 | i
O=C(Nc1cc(C(F)(F)F)ccc1N1CCOCC1)C1Cc2ccccc2CN1C(=O)c1ccco1 (centres undefined) | i
CCOc1cc(C2/C(=C(/O)c3ccc(OC(C)C)cc3)C(=O)C(=O)N2CCCOC)ccc1O (centres undefined) | i
CC(C)(NCc1ccccc1Cl)C(=O)O | i
CC1(C)CC(=O)CC(=Nc2ccc(C(=O)O)cc2)C1 | i
N#CCSc1nc2c(sc(=S)n2Cc2ccco2)c(=O)n1-c1ccc(F)cc1 | 6
O=C(Cn1cnc2c(nnn2Cc2ccccc2F)c1=O)NCc1ccco1 | i
CCn1cc(C(=O)N2CCCc3ccccc32)c2cc(OC)c(OC)cc2c1=O | i
CC(=O)c1cccc(NC(=O)COc2ccc(S(=O)(=O)N3CCCCC3)cc2)c1 | i
CC(=O)Nc1cccc(NC(=O)c2cc3ccccc3o2)c1 | i
O=c1[nH]nnc2sc3c(c12)CCCC3 | i
Cn1nc(-c2ccc(Cl)cc2)c2cc(C(=O)N3CCC(N4CCCCC4)CC3)sc21 | i
Cn1c(=O)c2sccc2n2c(CCCC(=O)NCc3ccc4c(c3)OCO4)nnc12 | i
Cn1c(=O)n(Cc2ccccc2F)c(=O)c2c1nc1n2CCCN1CCc1ccccc1 | 13.5
Cc1nn(-c2ccc(C(=O)Nc3nnc(C4CC4)s3)cc2)c(C)c1Cl | i
O=S(=O)(NC1CCCC1)c1ccc(S(=O)(=O)N2CCCN(Cc3ccccc3)C2)cc1 | 14.7
N#CC1=C(N)N(c2ccccc2)C2=C(C(=O)CCC2)C1c1cccs1 (centres undefined) | 13
Cc1ccccc1Cn1c(=O)c2c(nc3n2CCN3Cc2ccco2)n(C)c1=O | i
COCCOC(=O)C1=C(C)NC(=O)NC1c1cn(-c2ccccc2)nc1-c1cccs1 (centres undefined) | i
CC(=O)Nn1c(-c2ccccc2)cc2ccccc21 | i
O=C(NCC1CCCO1)C1CCN(C(=O)c2ccc(Br)cc2)CC1 (centres undefined) | i
N#CC1=C(N)NC(SCC(=O)O)=C(C#N)C12CCCC2 | i
